Results published in PubChem BioAssay AID2234 (The Scripps Research Institute Molecular Screening Center, 2010).
About 480 (0.15%) of roughly 320,000 compounds were called active. The sample holds actives, similar compounds and a random draw of the others, so the mix is not that of the screen. No stated cut-off is given here; in the data, active means inhibition above about 33%; inactive means the rest.

molecular target: Lytic switch protein BZLF1 (Epstein-Barr virus (strain B95-8)) (UniProt P03206); assay: Zta-DNA interaction blockers, Epstein-Barr virus – biochemical, fluorescence polarization, single concentration, counter-screen for EBNA-1 inhibitor project, primary screen (AID 2234); details: ZTA-DNA binding, at 11 µM, hits give high values
Sequence (P03206 whole entry, looked up): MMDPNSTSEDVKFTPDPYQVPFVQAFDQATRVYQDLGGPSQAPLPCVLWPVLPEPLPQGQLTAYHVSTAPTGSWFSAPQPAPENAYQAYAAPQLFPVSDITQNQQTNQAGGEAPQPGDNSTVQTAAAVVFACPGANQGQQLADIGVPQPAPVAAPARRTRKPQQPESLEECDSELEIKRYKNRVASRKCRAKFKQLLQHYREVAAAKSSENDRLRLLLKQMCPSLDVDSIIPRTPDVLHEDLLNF

| SMILES | inhibition |
| --- | --- |
| COC(=O)c1ccc(NC(=O)CSc2nnc(Cc3cccn3C)n2-c2ccc(F)cc2)cc1 | 11.4% (inactive) |
| CC(C)C(=O)Nc1nnc(SCC(=O)N2C(C)CCCC2C)s1 (centres undefined) | -5.72% (inactive) |
| CCn1c(O)c2ccc(C(=O)N=NC(=O)c3cccnc3)cc2c1O | -7.57% (inactive) |
| O=S(=O)(c1cccc(-c2nnc(SC(F)F)n2-c2ccccc2)c1)N1CCCCC1 | -1.62% (inactive) |
| Cc1ccc(C2CC(c3cccc(NS(C)(=O)=O)c3)=NN2S(C)(=O)=O)cc1 (centres undefined) | 0.89% (inactive) |
| Cc1ccc(C2NC(=S)NC3=C2N2CCC3CC2)cc1 (centres undefined) | -11.6% (inactive) |
| Cc1cc(/C=N/NC(N)=O)c(C)n1C1CCCCC1 | 15.4% (inactive) |
| COc1ccc(C(C(=O)NCC2CCCO2)N(C(=O)Cn2nnc3ccccc32)c2ccc(NC(C)=O)cc2)cc1OC (centres undefined) | -7.72% (inactive) |
| Cc1ccc(-c2nc3ccccc3[nH]2)cc1N | -1% (inactive) |
| COc1cc(C2/C(=C(\O)c3ccc4c(c3)CC(C)O4)C(=O)C(=O)N2c2nnc(C)s2)cc(OC)c1OC (centres undefined) | -16.7% (inactive) |
| Cc1cc(/C=C2\SC(=O)N(C)C2=O)c(C)n1-c1cccc(C(=O)O)c1 | -5.96% (inactive) |
| Cc1ccc(N2CCN(S(=O)(=O)N(C)C)CC2)cc1Cl | 10.4% (inactive) |
| Cc1ccc(C(=O)c2coc3ccc(O)c(CN(C)C)c23)cc1 | -9.15% (inactive) |
| CN1CCN(CCCNC(=O)c2ccc(/C=C3\Oc4ccccc4N(Cc4ccc(Cl)cc4)C3=O)cc2)CC1 | 45.5% (active) |
| COc1cccc(NC(=O)CN2CCN(CC(=O)Nc3ccccc3Cl)CC2)c1 | 4.73% (inactive) |
| CC(=O)c1sc2nc(SCC(=O)N3CCCCC3)[nH]c(=O)c2c1C | -1.4% (inactive) |
| Cc1cccn2c(CNCC(C)Oc3cccnc3)c(C(=O)N3CCOCC3)nc12 (centres undefined) | 13.7% (inactive) |
| CS(=O)(=O)Nc1cccc(C2=NN(C(=O)c3cccc(F)c3)C(c3cccs3)C2)c1 (centres undefined) | -3.98% (inactive) |
| COc1cc(NC(=S)N2CCCC(C)C2)c(OC)cc1Cl (centres undefined) | 1.82% (inactive) |
| CC(C)CNC(=O)C(=O)Nc1ccc(N(C)C)cc1 | -14.2% (inactive) |
| COCCCNC(=S)N1CCN(c2nc(-c3cccc(OC)c3)cs2)CC1 | 0.15% (inactive) |

| SMILES | inhibition |
| --- | --- |
| CN1C(=O)/C(=C/c2ccc(C(=O)NC3CCCC3)cc2)Oc2ccccc21 | -2.56% (inactive) |
| COC(=O)c1c(-c2ccsc2)oc2ccc(-c3cc(OC)c(OC)c(OC)c3)cc12 | -1.27% (inactive) |
| COC(=O)C1CCN(C(=O)c2cc(=O)[nH]c3ccccc23)CC1 | -3.43% (inactive) |
| CCCCC1N2CC3([N+](=O)[O-])CN1CC([N+](=O)[O-])(C2)C3(C)C (centres undefined) | 7.41% (inactive) |
| COc1ccc(C2=NN(C(=O)c3ccccc3C(=O)O)C(c3ccccc3O)C2)cc1 (centres undefined) | -14.4% (inactive) |
| CCCC(C)n1[nH]c(=O)c2c(C)cc(C)nc21 (centres undefined) | 11.1% (inactive) |
| Cn1nc(C(F)(F)F)cc1-c1ccc(/C=C(\C#N)C(=O)c2cccc(C(F)(F)F)c2)s1 | 9.6% (inactive) |
| Cc1ccc2c(C)c(C(=O)N3CCN(c4ccncc4)CC3)oc2c1C | 1.76% (inactive) |
| CCSc1sc(CC)cc1C=O | 3.38% (inactive) |
| Cc1sc2nc(CSCC(=O)NC3CCCCC3)[nH]c(=O)c2c1C | -20.2% (inactive) |
| Cc1oc(-c2ccccc2Cl)[n+]([O-])c1C | 4.54% (inactive) |
| COc1ccccc1CNC(=O)C1Cc2ccccc2C(=O)O1 (centres undefined) | -9.61% (inactive) |
| O=C(O)Cc1csc(NC(=O)CSc2nnnn2-c2ccc(O)cc2)n1 | 2.08% (inactive) |
| COc1ccccc1CNS(=O)(=O)c1c(C)[nH]c(C)c1C(=O)N1CCCCC1 | -3.2% (inactive) |
| CC(=O)N(C)c1ccc(NC(=O)C(F)(F)F)cc1 | -2.47% (inactive) |
| NC(=O)C1CCN(C(=O)c2ccc3c(=O)n(Cc4cccc(Br)c4)c(=S)[nH]c3c2)CC1 | -10.6% (inactive) |
| CC(=O)Nc1ccc(NC(=O)COC(=O)c2ccccc2C(=O)c2ccccc2)cc1 | 1.75% (inactive) |
| O=C(CSc1nc(C2CC2)nc2ccccc12)Nc1cccc(O)c1 | -4.91% (inactive) |
| CCCN1CCN(C(=O)CCCNC(=O)c2ccc(Cl)cc2)CC1 | 1.38% (inactive) |
| O=C(COC(=O)c1cc(=O)[nH]c2ccccc12)NCc1cccc(Cl)c1 | -4.76% (inactive) |
| CC(C(=O)N(C)CC(=O)Nc1ccccc1C(F)(F)F)N1C(=O)c2ccccc2C1=O (centres undefined) | -0.42% (inactive) |

| SMILES | inhibition |
| --- | --- |
| CC(C)N(C(=O)Cn1cc(S(=O)(=O)CC(=O)N2CCOCC2)c2ccccc21)C(C)C | -2.48% (inactive) |
| COc1ccc(C(=O)NCCn2nc(C)cc2C)cc1OC1CCN(C(C)=O)CC1 | -1.11% (inactive) |
| CCOC(=O)CN(C(=O)CN1CCOCC1)c1ccc(Br)cc1 | 13% (inactive) |
| O=C(Nc1ccc2oc(-c3ccccc3F)nc2c1)c1ccco1 | 15.1% (inactive) |
| CSc1nnc(SCc2nc3sc(C(=O)O)c(C)c3c(=O)[nH]2)s1 | 41.9% (active) |
| Cc1cc(OC(=O)c2ccccc2Cl)ccc1N1C(=O)CCC1=O | -5.62% (inactive) |
| COCCOC(=O)C1=C(C)NC(=O)NC1c1cc2c(cc1Br)OCO2 (centres undefined) | -2.42% (inactive) |
| Cc1nc(-c2ccc(Cl)cc2)sc1C1(C)CC(c2ccccc2F)=NO1 (centres undefined) | 0.91% (inactive) |
| COc1ccc(N2CCN(C(=O)CN3C(=O)COc4ccccc43)CC2)cc1 | 49.2% (active) |
| Cc1cc(C(=O)OC(C)C(=O)NC2CCCCC2C)c(C)o1 (centres undefined) | -3.44% (inactive) |
| CC(NC(=S)NNS(=O)(=O)c1ccc(C(C)(C)C)cc1)c1ccccc1 (centres undefined) | -5.57% (inactive) |
| CCc1nn(CCCC(=O)Nc2ccc(C)cc2C)c(=O)c2cc3occc3n12 | -0.14% (inactive) |
| COC(=O)C1CCCCN1C(=O)c1ccc(OC2CCN(C(C)=O)CC2)c(OC)c1 (centres undefined) | 5.86% (inactive) |
| CC(NC(=O)c1cccc2ccccc12)c1ccc2c(c1)CCCC2 (centres undefined) | -9.25% (inactive) |
| Cc1ccc(S(=O)(=O)NCc2ccc(C(=O)NC3CCC(C)CC3)cc2)cc1 (centres undefined) | 0.09% (inactive) |
| CC(=O)NNC1=Nc2ccccc2N(C)C(C)C1 (centres undefined) | -9.35% (inactive) |
| CSc1ccccc1NC(=O)c1ccc2c(c1)CCN2S(C)(=O)=O | 14.6% (inactive) |
| O=C(NC(=S)Nc1cccc(-c2ccc(CO)o2)c1)c1cccs1 | -14.3% (inactive) |
| Clc1ccc(-n2nnnc2CN2CCCCC2)cc1Cl | 7.74% (inactive) |
| O=C(OCC1OC(Oc2ccc(O)cc2)C(O)C(O)C1O)c1ccccc1 (centres undefined) | -3.45% (inactive) |
| Cn1cnc2c1c(=O)n(Cc1c(Cl)cccc1Cl)c(=O)n2C | -29.3% (inactive) |

| SMILES | inhibition |
| --- | --- |
| CC(=O)c1nc(N2C(=O)C3CC=C(C)CC3C2=O)sc1C (centres undefined) | -6.68% (inactive) |
| CN(Cc1ccco1)S(=O)(=O)c1nnc(NC(=O)c2ccccc2)s1 | 13.9% (inactive) |
| O=C(COc1cccc(F)c1)Oc1ccc(C(=O)c2ccccc2)cc1 | 12.6% (inactive) |
| O=C(NCCCN1CCOCC1)c1ccc2c(c1)N(Cc1cccc(F)c1)C(=O)c1ccccc1S2 | -13.9% (inactive) |
| CC[N+](C)(CC)CCC[n+]1c(-c2ccccc2)c2cc(N)ccc2c2ccc(N)cc21 | 76.6% (active) |
| COc1ccc(OC)c(NC(=O)CSc2nc(N)c(-c3ccccc3)c(=O)[nH]2)c1 | -8.96% (inactive) |
| Cc1ccc(-c2nn(-c3ccc(F)cc3)cc2C(=O)NCC(c2cccs2)N2CCOCC2)cc1 (centres undefined) | 2.78% (inactive) |
| COc1ccccc1P(=O)(c1ccccc1)c1ccccc1NC(C)=O (centres undefined) | 6.44% (inactive) |
| CC(C)(C)C(=O)COC(=O)c1cc(S(=O)(=O)N2CCCCC2)ccc1N1CCOCC1 | -4.54% (inactive) |
| Cc1ccc(C)c(OCC(=O)NNC(=O)C2CCC2)c1 | 1.86% (inactive) |
| CCC(C)C(=O)Nc1ccccc1N1CCN(c2ccc(F)cc2)CC1 (centres undefined) | -25.1% (inactive) |
| CC12CCC(=O)N1C(C(=O)NCCN1C(=O)S/C(=C\c3ccccc3F)C1=O)CS2 (centres undefined) | -4.27% (inactive) |
| CCC1=C(OC(=O)N(CC)CC)N2C(=O)OC(=NCC3CC3)[C@]2(C)[C@H]2C1=CC[C@H]1C(=O)N(CC(=O)OC)C(=O)[C@H]12 | 14% (inactive) |
| CC1CCCCC1NC(=O)c1cn(C)c2ccc(S(=O)(=O)N3CCOCC3)cc2c1=O (centres undefined) | 3.74% (inactive) |
| CCOC(=O)CN(C(=O)COc1nc(C)cc(C)c1C#N)c1ccc(Cl)cc1 | 3.1% (inactive) |
| CC(=O)c1sc(NC(=O)CCN2C(=O)C3CC=CCC3C2=O)nc1-c1ccccc1 (centres undefined) | 0.93% (inactive) |
| CCCC(C)C(=O)Nc1ccc(NC(C)=O)cc1 (centres undefined) | -5.74% (inactive) |
| COc1ccc(-c2c(C)nn3c(N4CCC(C(=O)N5CCCCC5)CC4)cc(C)nc23)cc1OC | 6.7% (inactive) |
| COc1cc(C(=O)NNC(=O)CN2C(=O)NC3(CCCC3)C2=O)cc(OC)c1OC | 7.35% (inactive) |
| Cc1ccc(C(=O)NCC(c2cccs2)N(C)C)cc1S(=O)(=O)N1CCOCC1 (centres undefined) | -3.98% (inactive) |
| O=C(CC(NCCN1CCOCC1)C(=O)O)Nc1cccc(Cl)c1 (centres undefined) | 5.11% (inactive) |
